Records with an inconclusive call do not appear. Where a call stands in place of a potency, no number is given. Active and inactive are the calls of the source. The call rests on the fitted dose curve; in most records, active means well fitted curve in the direction sought with a large enough effect; inconclusive means small, poorly fitted or top-dose-only effect, or another doubt; inactive means no such curve, though single readings can be large; an effect the other way counts as inactive or inconclusive.
Assays:
[1] = NS1 protein of Zika virus - qHTS assay to identify small molecule inhibitors in human HEK 293 cells (AID 1347053); settings: HEK293 ZIKV MR766 infection, NS1 TR-FRET, 24 h; series mostly up to 46.1 µM; further: nearly all actives have a fitted effect of over 55% in size
Procedure, shortened: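 Read-out is a two-antibody TR-FRET for ZIKV NS1, normalized between uninfected cells and infected cells. Compound added 1 h before MR766 infection at MOI 0.5; human HEK 293 cells incubated 24 h, 37 C.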

[2] = qHTS of pediatric cancer cell lines to identify multiple opportunities for drug repurposing: Primary screen for TC32 cells (AID 1347089); settings: TC32 Ewing sarcoma viability, CellTiter-Glo luminescence, 48 h; series mostly up to 45.8 µM; further: nearly all actives have a fitted effect of over 60% in size
Procedure, shortened: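 Luminescent ATP read-out (CellTiter-Glo) of metabolically active TC32 cells after 48 h exposure. Concentration-response curves came from 11-point (MIPE, 0.78 nM–46 µM) or 8-point (NPC, 0.59 nM–46 µM) primary titrations; follow-up used 11 points.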

[3] = qHTS of pediatric cancer cell lines to identify multiple opportunities for drug repurposing: Primary screen for DAOY cells (AID 1347090); settings: DAOY medulloblastoma viability, CellTiter-Glo luminescence, 48 h; series mostly up to 46 µM; further: nearly all actives have a fitted effect of over 55% in size
Procedure, shortened: (§1)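 Viability measured as metabolically active cells via CellTiter-Glo luminescence following 48 hours of compound exposure, 11-point dilutions in confirmatory testing. 500-1,000 cells/well plated 5 hours before dosing; controls were DMSO and 2.3 µM bortezomib.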

[4] = qHTS of pediatric cancer cell lines to identify multiple opportunities for drug repurposing: Primary screen for A673 cells (AID 1347092); settings: A673 Ewing sarcoma viability, CellTiter-Glo ATP luminescence, 48 h; series mostly up to 46 µM; further: nearly all actives have a fitted effect of over 45% in size; further: potency means the concentration at half of the fitted maximal effect
Procedure, shortened: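 Cell viability of A673 measured by CellTiter-Glo ATP luminescence after 48 hours compound exposure. Dilution series spanned 0.78 nM to 46 µM (MIPE, 11-point) or 0.59 nM to 46 µM (NPC, 8-point); bortezomib 2.3 uM positive control.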

[5] = qHTS of pediatric cancer cell lines to identify multiple opportunities for drug repurposing: Primary screen for SK-N-MC cells (AID 1347093); settings: SK-N-MC viability, CellTiter-Glo luminescence, 48 h; series mostly up to 46 µM; further: potency means the concentration at half of the fitted maximal effect
Procedure, shortened: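 Metabolically active cells were quantified by ATP-dependent luminescence (CellTiter-Glo, 15 min at room temperature) following 48 h treatment. Cells had been plated at 500-1,000 per well and settled for 5 h beforehand.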

[6] = qHTS of pediatric cancer cell lines to identify multiple opportunities for drug repurposing: Primary screen for NB-EBc1 cells (AID 1347095); settings: NB-EBc1 neuroblastoma viability, CellTiter-Glo luminescence, 48 h; series mostly up to 46 µM
Procedure, shortened: (§2)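 Readout: CellTiter-Glo luminescence, 48 h treatment. Controls DMSO (neutral) and bortezomib 2.3 µM final (positive). Potency and efficacy taken from primary-screen concentration-response curves.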

[7] = qHTS of pediatric cancer cell lines to identify multiple opportunities for drug repurposing: Primary screen for U-2 OS cells (AID 1347096); settings: U-2 OS viability, CellTiter-Glo luminescence, 48 h; series mostly up to 46 µM; further: nearly all actives have a fitted effect of over 50% in size
Procedure, shortened: (§3)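 Viability after 48 h compound treatment at 37C, 500-1,000 cells/well, read as ATP luminescence with CellTiter-Glo. Primary screens used 11-point (MIPE, 0.78 nM-46 µM) or 8-point (NPC, 0.59 nM-46 µM) final concentrations; follow-up screens used 11-point dilutions.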

[8] = qHTS of pediatric cancer cell lines to identify multiple opportunities for drug repurposing: Primary screen for Saos-2 cells (AID 1347097); settings: Saos-2 viability, CellTiter-Glo ATP luminescence, 48 h; series mostly up to 46 µM; further: nearly all actives have a fitted effect of over 40% in size
Procedure, shortened: as §2

[9] = qHTS of pediatric cancer cell lines to identify multiple opportunities for drug repurposing: Primary screen for BT-37 cells (AID 1347094); settings: BT-37 viability, CellTiter-Glo luminescence, 48 h; series mostly up to 57.3 µM
Procedure, shortened: as §2

[10] = qHTS of pediatric cancer cell lines to identify multiple opportunities for drug repurposing: Primary screen for SK-N-SH cells (AID 1347098); settings: SK-N-SH viability, CellTiter-Glo luminescence, 48 h; series mostly up to 57 µM; further: nearly all actives have a fitted effect of over 65% in size
Procedure, shortened: (§4)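 Cells (500-1,000/well) rested 5 h, then received compounds for 48 h; metabolically active cells were measured by CellTiter-Glo luminescence. Final concentrations spanned up to 46 µM (MIPE, 11-point) or 0.59 nM-46 µM (NPC, 8-point) in primary screens, 11-point in follow-ups.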

[11] = qHTS of pediatric cancer cell lines to identify multiple opportunities for drug repurposing: Primary screen for NB1643 cells (AID 1347099); settings: NB1643 neuroblastoma viability, CellTiter-Glo luminescence, 48 h; series mostly up to 46 µM; further: nearly all actives have a fitted effect of over 50% in size
Procedure, shortened: as §2

[12] = qHTS of pediatric cancer cell lines to identify multiple opportunities for drug repurposing: Primary screen for LAN-5 cells (AID 1347100); settings: LAN-5 neuroblastoma viability, CellTiter-Glo luminescence, 48 h; series mostly up to 46 µM
Procedure, shortened: as §3

[13] = qHTS of pediatric cancer cell lines to identify multiple opportunities for drug repurposing: Primary screen for BT-12 cells (AID 1347101); settings: BT-12 viability, CellTiter-Glo luminescence, 48 h; series mostly up to 57.3 µM; further: nearly all actives have a fitted effect of over 25% in size; further: potency means the concentration at half of the fitted maximal effect
Procedure, shortened: as §4

[14] = qHTS of pediatric cancer cell lines to identify multiple opportunities for drug repurposing: Primary screen for SJ-GBM2 cells (AID 1347091); settings: SJ-GBM2 viability, CellTiter-Glo luminescence, 48 h; series mostly up to 46 µM
Procedure, shortened: as §1

Structure (SMILES)	Potency [1]	Potency [2]	Potency [3]	Potency [4]	Potency [5]	Potency [6]	Potency [7]	Potency [8]	Potency [9]	Potency [10]	Potency [11]	Potency [12]	Potency [13]	Potency [14]
O=C(c1ccc(F)cc1)C1CCN(CCn2c(=S)[nH]c3ccccc3c2=O)CC1	inactive	inactive	inactive	16.8 µM (active)	inactive	inactive	inactive	inactive						
Cc1cc(C)cc(OCC2CNC(=O)O2)c1 (stereo not drawn)	inactive	inactive	inactive	inactive	inactive	inactive	inactive	inactive	inactive	inactive	inactive	inactive	inactive	
O=[N+]([O-])c1ccc(/C=N\O)o1	inactive	inactive	inactive		4.22 µM (active)	inactive		inactive	inactive	inactive				inactive
NS(=O)(=O)c1cc2c(cc1Cl)NC(CC1CCCC1)NS2(=O)=O (stereo not drawn)	inactive	inactive	inactive		inactive	inactive	inactive	inactive	inactive		inactive		inactive	inactive
C[C@H]1[C@H]2CC[C@H]3[C@@H]4CC=C5C[C@@H](N(C)C)CC[C@]5(C)[C@H]4CC[C@]23CN1C	inactive	inactive	inactive			inactive	inactive			inactive	inactive	inactive	inactive	inactive
COc1ccc(C(=O)c2ccccc2O)c(O)c1	inactive	inactive	inactive		inactive	inactive	inactive		inactive		inactive		inactive	inactive
COc1cc(C)nc(-n2nc(C)cc2OC)n1	inactive	inactive	inactive		inactive	inactive	inactive	inactive	inactive		inactive	inactive	inactive	
O=C1[C@H](CC[C@H](O)c2ccc(F)cc2)[C@@H](c2ccc(O)cc2)N1c1ccc(F)cc1	inactive	inactive	inactive	inactive		inactive	inactive	inactive	inactive		inactive	inactive		
CCOC(=O)c1c(N)sc2c1CCN(Cc1ccccc1)C2	inactive	inactive	inactive			inactive	inactive	inactive			inactive		17.4 µM (active)	inactive
CC(C)(C)CC(C)(C)c1ccc(O)c(-n2nc3ccccc3n2)c1	inactive	inactive	inactive	inactive		inactive	inactive	inactive	inactive	inactive	inactive	inactive	inactive	
O=C(Nc1ccccc1)OCC(CN1CCCCC1)OC(=O)Nc1ccccc1 (stereo not drawn)	inactive	inactive	inactive		inactive	inactive	inactive				inactive			
CC(=O)O[C@]1(C(C)=O)CC[C@H]2[C@@H]3C=C(Cl)C4=CC(=O)CC[C@]4(C)[C@H]3CC[C@@]21C	inactive	inactive		inactive		inactive		inactive			inactive	inactive		inactive
CC(=C(CCOC(=O)C(C)C)SSC(CCOC(=O)C(C)C)=C(C)N(C=O)Cc1cnc(C)nc1N)N(C=O)Cc1cnc(C)nc1N	inactive	inactive		inactive		inactive	inactive	inactive	inactive	inactive	inactive	inactive	inactive	inactive
CN(CCCN1c2ccccc2CCc2ccccc21)CC(=O)c1ccc(Cl)cc1	inactive	inactive		inactive	inactive	inactive		inactive	inactive		inactive			
COc1cc(C(=S)N2CCOCC2)ccc1O	inactive	inactive		inactive	inactive	inactive	inactive	inactive	inactive		inactive	inactive	inactive	inactive
C/C=C/C=N/NC(=O)c1ccncc1	inactive	inactive	inactive		inactive	inactive		inactive	inactive	inactive		inactive	inactive	
O=S(=O)(O)c1ccc(O)cc1	inactive	inactive		inactive	inactive	inactive		inactive	inactive	inactive	inactive	inactive	inactive	inactive
C#C[C@]1(O)CC[C@H]2[C@@H]3CCC4=Cc5oncc5C[C@]4(C)[C@H]3CC[C@@]21C	inactive	inactive	inactive				inactive			inactive	inactive			
C[N+]12CCC(CC1)C(OC(=O)C(O)(c1ccccc1)c1ccccc1)C2 (stereo not drawn)	inactive	inactive			inactive	inactive		inactive	inactive	inactive	inactive	inactive	inactive	inactive
Cc1cccc(C)c1NC(=O)c1ccccc1C(=O)O	inactive	inactive			inactive	inactive		inactive	inactive	inactive	inactive	inactive	inactive	inactive
CO[C@H]1C=CO[C@@]2(C)Oc3c(C)c(O)c4c(O)c(c(/C=N/N5CCN(C)CC5)c(O)c4c3C2=O)NC(=O)/C(C)=C\C=C[C@H](C)[C@H](O)[C@@H](C)[C@@H](O)[C@@H](C)[C@H](OC(C)=O)[C@@H]1C	inactive	inactive		inactive		inactive			inactive		inactive	inactive		inactive
